These results are taken from PubChem BioAssay (NCI).

The structures appear in SMILES notation. About 83,000 compounds went through this panel and 20% of them were active in at least one assay; those are over-represented in the sample as a whole.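 Results are percent growth after 48 hours of single-concentration exposure. 100 means growth as in untreated cells, lower positive values show inhibition; negative values down to -100 show cell death.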 Unmarked numbers belong to inactive results. Active and inactive are the calls of the source. How the source made its calls: active means growth percent below 10; inactive means the rest.

For one test, the system named is MDA-MB-435 melanoma. The test is described as follows: NCI-60 one-dose screen, 48 h (100 = growth as untreated, 0 = no growth, -100 = all killed). The following applies: 10 µM unless noted.
For `O=[N+]([O-])c1ccc(Sc2nc(Cl)nc(NC3CCCC3)n2)cc1`, the growth was -95.9% [100 µM] (active).
In the case of `Cc1c(C(N)=O)sc2ncn(CC(=O)NN=C3CCCCC3)c(=O)c12`, the growth was 99%.
On the same count and under the same terms, in the case of `CC1=C(O)C(=O)CC1` it was 98.1%.
Take `CCOC(=O)C1C(=O)C=C(c2cc(OC)c(OC)c(OC)c2)CC1c1sc(N(C)Cc2ccccc2)nc1Cl` (stereo unspecified): the growth is 95.1%.
Consider `COc1cc(C2CC(c3ccccc3)=NN2C=O)ccc1Oc1nc2c(c(=O)n(C)c(=O)n2C)n1C` (stereo unspecified), for which the growth was 56.8%.
The same measure, in the same setting: next, `O/N=C1\c2ccccc2-c2ccc(Br)cc21`: 113%; `COc1ccc2c(c1)OC1=C(C(=O)OC1)C2c1cc(OC)c2c(c1)OCCO2` (stereo unspecified): -18.1% (active); `CN1CCC2(CC1)N=C(SCC(=O)Nc1cnc3ccccc3c1)C(c1ccc(Br)cc1)=N2`: 1.84% (active).
Consider `Clc1ccc(C2=NN[C@H](c3cn(-c4ccccc4)nc3-c3ccccc3)C2)cc1`, for which the growth is 47.3%.
For the compound `COc1cc(C)c(Cl)cc1C1=NN(c2ccc(S(N)(=O)=O)cc2)C(/C=C/c2ccccc2)C1` (stereo unspecified), the growth is 62.5%.
On the same count and under the same terms, next, `Clc1ccc(-c2cnc3nonc3n2)s1`: -10.6% (active); `CN1C(=O)NC(Cc2c[nH]c3c(Cl)cccc23)C1=O` (stereo unspecified): 114%; `COc1ccc(C(=O)N2N=C(c3ccc(F)cc3)CC2c2cn(-c3ccccc3)nc2-c2ccccc2)cc1` (stereo unspecified): 62.5%.
On the same count and under the same terms, in the case of `CN(C)c1ccc(C2(Cl)c3ccccc3N(C)c3ccccc32)cc1` it was 46.7%; in that of `CC(=O)c1ccc(Br)c([N+](=O)[O-])c1`, 101%; in that of `Cc1ccc(C(=O)CC(=O)C(F)(F)C(F)(F)C(F)(F)F)s1`, 99%.
Consider `COc1cc2c(cc1OC)-c1cc(OC)c(OC)cc1C(CN(C)C)C2` (stereo unspecified), for which the growth is 63.8% [100 µM].
Take `CCOC(=O)C1OC2(CCCC2)OC1C(=O)OCC` (stereo unspecified): the growth is 112%.
Turning to `CCCCCCCCCCCCCCCCCC(=O)[O][Sn]([CH2]CCC)([CH2]CCC)[CH2]CCC`, the growth was -87.2% (active).
For `FC(F)(F)c1nn[nH]n1`, the growth was 101%.
On the same count and under the same terms, next, `COc1cc(OC)c(Cl)cc1N`: 98.2%; `O=C1N(Cc2ccccc2Cl)c2ccccc2C12NN=C(c1ccccc1)S2` (stereo unspecified): 68.5%.
On to `N/C(=N\OC(=O)c1ccccc1)C(Cc1ccccc1)C(=O)NOC(=O)c1ccccc1` (stereo unspecified), for which the growth is 5.12% (active).
Still for that read-out and setting: next, `Nc1ccc(C2=NNC(=O)Cc3cc4c(cc32)OCCO4)cc1Cl`: -19.2% (active); `COc1ccc2nc3ccccc3c(NCc3ccc(Cl)cc3)c2c1`: 24.1%; `COC1(OC)C2(Cl)CCC1(Cl)C(Cl)=C2Cl`: 99.9%.
On the same count and under the same terms, next, `O=C(NCCN1CCCCC1)n1cc(-c2ccncc2)c(-c2ccc(Cl)c(O)c2)n1`: 58.9%.
On the same count and under the same terms, next, `CC(=O)N1N=C(C2C(=O)N(C)C(=O)N(C)C2=O)CC1c1ccccc1C(=O)O` (stereo unspecified): 102%; `c1cc(C2CCCCC2)ccc1-c1cnc2nonc2n1`: -28.4% (active); `COc1ccc(-c2nc3c(c(-c4ccc(Cl)cc4)nn3-c3ccccc3)c(-c3ccc(O)cc3)c2C#N)cc1`: 44.3%.
`c1ccc(-c2nnn(-c3ccccc3)n2)cc1`: the growth is 106%.
Still for that read-out and setting: next, `CC(C)c1nc2ccccc2n1CC(=O)N/N=C/c1cccc(O)c1`: 99.8%; `N#Cc1ccc(-c2ccc(-c3cccs3)o2)cc1F`: 94.8%; `CCN1C(=O)N(CC)C2C1NN=c1s/c(=C\c3ccco3)c(=O)n12` (stereo unspecified): -56.9% (active).
For the compound `O=C(O)C(CCc1ccccc1)NCc1ccccc1` (stereo unspecified), the growth was 104%.
Consider `CN1C2CCC1/C(=C\c1ccc(Cl)cc1)C(=O)/C2=C/c1ccc(Cl)cc1`, for which the growth was 63.9%.
Same read-out and setting: next, `Cc1cccc(/C=N/n2c(-c3ccc(Cl)cc3)nc3c(Br)cc(Br)cc3c2=O)c1`: 66%; `ClC1(Cl)C2CCCCCCC21` (stereo unspecified): 104%.

Another test relates to SW-620 colon. Described as above. To be noted: 10 µM unless noted.
As to `O=[N+]([O-])c1ccc(Sc2nc(Cl)nc(NC3CCCC3)n2)cc1`, the growth is -63.1% [100 µM] (active).
Regarding `Cc1c(C(N)=O)sc2ncn(CC(=O)NN=C3CCCCC3)c(=O)c12`, the growth was 97.4%.
For `CC1=C(O)C(=O)CC1`, the growth is 108%.
Regarding `CCOC(=O)C1C(=O)C=C(c2cc(OC)c(OC)c(OC)c2)CC1c1sc(N(C)Cc2ccccc2)nc1Cl` (stereo unspecified), the growth was 95.7%.
Same read-out and setting: next, `COc1cc(C2CC(c3ccccc3)=NN2C=O)ccc1Oc1nc2c(c(=O)n(C)c(=O)n2C)n1C` (stereo unspecified): 97.9%; `O/N=C1\c2ccccc2-c2ccc(Br)cc21`: 119%; `COc1ccc2c(c1)OC1=C(C(=O)OC1)C2c1cc(OC)c2c(c1)OCCO2` (stereo unspecified): 24.6%.
In the case of `CN1CCC2(CC1)N=C(SCC(=O)Nc1cnc3ccccc3c1)C(c1ccc(Br)cc1)=N2`, the growth was -6.58% (active).
For `Clc1ccc(C2=NN[C@H](c3cn(-c4ccccc4)nc3-c3ccccc3)C2)cc1`, the growth is 48.7%.
Consider `COc1cc(C)c(Cl)cc1C1=NN(c2ccc(S(N)(=O)=O)cc2)C(/C=C/c2ccccc2)C1` (stereo unspecified), for which the growth was 43.9%.
Same read-out and setting: next, `Clc1ccc(-c2cnc3nonc3n2)s1`: 82.6%; `CN1C(=O)NC(Cc2c[nH]c3c(Cl)cccc23)C1=O` (stereo unspecified): 112%; `COc1ccc(C(=O)N2N=C(c3ccc(F)cc3)CC2c2cn(-c3ccccc3)nc2-c2ccccc2)cc1` (stereo unspecified): 47.3%.
As to `CN(C)c1ccc(C2(Cl)c3ccccc3N(C)c3ccccc32)cc1`, the growth was 21.6%.
On the same count and under the same terms, next, `CC(=O)c1ccc(Br)c([N+](=O)[O-])c1`: 120%; `Cc1ccc(C(=O)CC(=O)C(F)(F)C(F)(F)C(F)(F)F)s1`: 103%.
Still for that read-out and setting: in the case of `COc1cc2c(cc1OC)-c1cc(OC)c(OC)cc1C(CN(C)C)C2` (stereo unspecified) it was 82.4% [100 µM].
Regarding `CCOC(=O)C1OC2(CCCC2)OC1C(=O)OCC` (stereo unspecified), the growth is 113%.
For the compound `CCCCCCCCCCCCCCCCCC(=O)[O][Sn]([CH2]CCC)([CH2]CCC)[CH2]CCC`, the growth was -83.6% (active).
Turning to `FC(F)(F)c1nn[nH]n1`, the growth is 112%.
On the same count and under the same terms, next, `COc1cc(OC)c(Cl)cc1N`: 102%; `O=C1N(Cc2ccccc2Cl)c2ccccc2C12NN=C(c1ccccc1)S2` (stereo unspecified): 47.6%.
For `N/C(=N\OC(=O)c1ccccc1)C(Cc1ccccc1)C(=O)NOC(=O)c1ccccc1` (stereo unspecified), the growth is 65.3%.
In the case of `Nc1ccc(C2=NNC(=O)Cc3cc4c(cc32)OCCO4)cc1Cl`, the growth is 18.7%.
Regarding `COc1ccc2nc3ccccc3c(NCc3ccc(Cl)cc3)c2c1`, the growth is 12.8%.
`COC1(OC)C2(Cl)CCC1(Cl)C(Cl)=C2Cl`: the growth was 120%.
The same measure, in the same setting: next, `O=C(NCCN1CCCCC1)n1cc(-c2ccncc2)c(-c2ccc(Cl)c(O)c2)n1`: 100%.
The same measure, in the same setting: in the case of `CC(=O)N1N=C(C2C(=O)N(C)C(=O)N(C)C2=O)CC1c1ccccc1C(=O)O` (stereo unspecified) it was 107%.
Consider `c1cc(C2CCCCC2)ccc1-c1cnc2nonc2n1`, for which the growth is 22%.
For `COc1ccc(-c2nc3c(c(-c4ccc(Cl)cc4)nn3-c3ccccc3)c(-c3ccc(O)cc3)c2C#N)cc1`, the growth is 48.5%.
As to `c1ccc(-c2nnn(-c3ccccc3)n2)cc1`, the growth was 113%.
Still for that read-out and setting: next, `CC(C)c1nc2ccccc2n1CC(=O)N/N=C/c1cccc(O)c1`: 93.6%.
On the same count and under the same terms, next, `N#Cc1ccc(-c2ccc(-c3cccs3)o2)cc1F`: 98.5%; `CCN1C(=O)N(CC)C2C1NN=c1s/c(=C\c3ccco3)c(=O)n12` (stereo unspecified): 20.2%.
The same measure, in the same setting: in the case of `O=C(O)C(CCc1ccccc1)NCc1ccccc1` (stereo unspecified) it was 102%; in that of `CN1C2CCC1/C(=C\c1ccc(Cl)cc1)C(=O)/C2=C/c1ccc(Cl)cc1`, 57.5%; in that of `Cc1cccc(/C=N/n2c(-c3ccc(Cl)cc3)nc3c(Br)cc(Br)cc3c2=O)c1`, 59.1%.
`ClC1(Cl)C2CCCCCCC21` (stereo unspecified): the growth is 107%.
